Reference: PubChem BioAssay AID1159580 (chemical genetic matrix, 2015)
Several values for one entry are separate records, joined by “and”; a condition that tells them apart may be missing. Identical values can stand only once. About 2,000 (36%) of roughly 5,500 compounds were called active. Another 18% or so got no clear call; they are omitted. Cut-off read from the data, not from the text of the source: active = normalized growth mostly below about 0.91 (no sharp cut-off); inconclusive = no clear call, values can overlap the other calls; inactive = mostly above about 0.92. The list shows a part of the results.

Assay: chemical genetic growth profiling, strain panel (AID 1159580);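 note: tested at 20 µM; growth read once vehicle control cultures reached saturation at 30 °C; 1 = growth at the plate median or of vehicle wells; lower values mean less growth of the strain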
Conditions: S. cerevisiae deletion strains, growth OD

Measured: normalized growth

COc1ccc(C(Cl)=C(c2ccc(OC)cc2)c2ccc(OC)cc2)cc1
inactive: locus YAL021C, strain ccr4, stronger effect = lower value 1.04 | locus YAL026C, strain drs2, stronger effect = lower value 1.03 | locus YAL030W, strain snc1, stronger effect = lower value 1.03 | locus YBL061C, strain skt5, stronger effect = lower value 0.992 | locus YBR009C, strain hhf1, stronger effect = lower value 1.01 | locus YBR021W, strain FUR4, stronger effect = lower value 0.994 | locus YBR023C, strain chs3, stronger effect = lower value 0.993 | locus YBR171W, strain sec66, stronger effect = lower value 1.03 | locus YBR229C, strain ROT2, stronger effect = lower value 1.01 | locus YBR231C, strain swc5, stronger effect = lower value 1.03 | locus YBR279W, strain paf1, stronger effect = lower value 0.984 | locus YCL011C, strain gbp2, stronger effect = lower value 1.02 | locus YCL016C, strain dcc1, stronger effect = lower value 0.985 | locus YCL029C, strain bik1, stronger effect = lower value 1.01 | locus YCL061C, strain MRC1, stronger effect = lower value 1.03 | locus YCL069W, strain vba3, stronger effect = lower value 1.03 | locus YCR088W, strain abp1, stronger effect = lower value 1.02 | locus YDL005C, strain med2, stronger effect = lower value 1.03 | locus YDL035C, strain GPR1, stronger effect = lower value 0.989 | locus YDL040C, strain nat1, stronger effect = lower value 1.03 | locus YDL074C, strain BRE1, stronger effect = lower value 1.03 | locus YDL101C, strain DUN1, stronger effect = lower value 1.03 | locus YDL134C, strain PPH21, stronger effect = lower value 0.981 | locus YDL185W, strain tfp1, stronger effect = lower value 1.01 | locus YDL192W, strain arf1, stronger effect = lower value 1.02 | locus YDR001C, strain nth1, stronger effect = lower value 1.02 | locus YDR069C, strain doa4, stronger effect = lower value 0.993 | locus YDR101C, strain arx1, stronger effect = lower value 0.997 | locus YDR137W, strain rgp1, stronger effect = lower value 0.97 | locus YDR150W, strain NUM1, stronger effect = lower value 1.01 | locus YDR159W, strain sac3, stronger effect = lower value 1.01 | locus YDR162C, strain NBP2, stronger effect = lower value 1 | locus YDR195W, strain ref2 1.06 | locus YDR297W, strain sur2, stronger effect = lower value 1.02 | locus YDR318W, strain mcm21, stronger effect = lower value 1.01 | locus YDR334W, strain swr1, stronger effect = lower value 1.04 | locus YDR335W, strain msn5, stronger effect = lower value 1 | locus YDR388W, stronger effect = lower value 1.03 | locus YDR392W, strain spt3, stronger effect = lower value 1 | locus YDR502C, strain sam2, stronger effect = lower value 1.01 | locus YEL003W, strain gim4, stronger effect = lower value 1.03 | locus YEL037C, strain rad23, stronger effect = lower value 1.03 | locus YEL061C, strain CIN8 (second series), stronger effect = lower value 1.06 | locus YEL061C, strain CIN8, stronger effect = lower value 1.01 | locus YER015W, strain faa2, stronger effect = lower value 1.03 | locus YER016W, strain bim1, stronger effect = lower value 0.971 | locus YER110C, stronger effect = lower value 1.03 | locus YER111C, strain swi4, stronger effect = lower value 1.03 | locus YER155C, strain BEM2 (second series), stronger effect = lower value 1.03 | locus YER155C, strain BEM2, stronger effect = lower value 1.02 | locus YER167W, strain BCK2, stronger effect = lower value 1.01 | locus YFR010W, strain ubp6, stronger effect = lower value 1.02 | locus YGL078C, strain dbp3, stronger effect = lower value 1.01 | locus YGL086W, strain mad1, stronger effect = lower value 0.998 | locus YGL167C, strain pmr1, stronger effect = lower value 1.01 | locus YGL173C, strain kem1, stronger effect = lower value 1.03 | locus YGL227W, strain vid30, stronger effect = lower value 1.02 | locus YGL240W, strain doc1, stronger effect = lower value 1.05 | locus YGL248W, strain PDE1, stronger effect = lower value 1.03 | locus YGL253W, strain hxk2, stronger effect = lower value 0.999 | locus YGR135W, strain pre9, stronger effect = lower value 1.04 | locus YGR252W, strain gcn5, stronger effect = lower value 1.04 | locus YHR013C, strain ard1, stronger effect = lower value 1.04 | locus YHR027C, strain rpn1, stronger effect = lower value 0.989 | locus YHR030C, strain SLT2, stronger effect = lower value 1.01 and 0.939 | locus YHR079C, strain IRE1 (second series), stronger effect = lower value 1.02 | locus YHR079C, strain IRE1, stronger effect = lower value 0.963 | locus YHR094C, strain hxt1, stronger effect = lower value 1.03 | locus YHR129C, strain ARP1, stronger effect = lower value 1.02 | locus YHR142W, strain chs7, stronger effect = lower value 1.06 | locus YHR200W, strain rpn10, stronger effect = lower value 1.02 | locus YIL066C, strain RNR3, stronger effect = lower value 1 | locus YIL073C, strain SPO22, stronger effect = lower value 1.03 | locus YIL125W, strain kgd1, stronger effect = lower value 1.01 | locus YIR030C, strain dcg1, stronger effect = lower value 1.02 | locus YJL092W, strain hpr5, stronger effect = lower value 1.02 | locus YJL095W, strain BCK1 (second series), stronger effect = lower value 1.03 | locus YJL095W, strain BCK1, stronger effect = lower value 1.06 and 0.963 | locus YJL115W, strain asf1, stronger effect = lower value 1.02 | locus YJL129C, strain trk1, stronger effect = lower value 1.04 | locus YJL134W, strain LCB3, stronger effect = lower value 1.01 | locus YJL154C, strain vps35, stronger effect = lower value 1.03 | locus YJL164C, strain tpk1, stronger effect = lower value 1.01 | locus YJL166W, strain qcr8, stronger effect = lower value 1.04 | locus YJL168C, strain set2, stronger effect = lower value 1.03 | locus YJL187C, strain SWE1 (second series), stronger effect = lower value 1.04 | locus YJR043C, strain POL32, stronger effect = lower value 0.999 | locus YJR066W, strain TOR1, stronger effect = lower value 0.965 | locus YJR075W, strain HOC1, stronger effect = lower value 1.03
